These results are taken from PubChem BioAssay.

The structures appear in SMILES notation. Calls of active or inactive are those of the source. Rule as the data show it: active = fold change permeability below about 0.7 or above about 1.3; inactive = in between.

This experiment in a line: modulators of brain endothelial barrier permeability, primary screen, cell-based, FITC-avidin fluorescence, HTS (AID 1963498). Also: test concentration not given here. As to conditions: actives lie on both sides.
On to `CCN(CC)CC#CCOC(=O)C(O)(c1ccccc1)C1CCCCC1` (centres undefined), for which the fold change permeability is 1.3 (active).

As to `CC(=O)OCC1=C(C(=O)O)N2C(=O)[C@@H](NC(=O)Cc3cccs3)[C@H]2SC1`, the fold change permeability is 0.8 (inactive).

Consider `C[n+]1ccccc1CC(=O)c1ccc(Br)cc1`, for which the fold change permeability was 0.9 (inactive).

Take `C=C1C[C@@]23CC[C@H]4[C@@](C)(CCC[C@@]4(C)C(=O)O[C@@H]4O[C@H](CO)[C@@H](O)[C@H](O)[C@H]4O)[C@@H]2CC[C@]1(O[C@@H]1O[C@H](CO)[C@@H](O)[C@H](O)[C@H]1O[C@@H]1O[C@H](CO)[C@@H](O)[C@H](O)[C@H]1O)C3`: the fold change permeability is 1.7 (active).

Consider `N[C@@H](Cc1c[nH]c2ccccc12)C(=O)O`, for which the fold change permeability was 1.3 (active).

As for `NC12CC3CC(CC(C3)C1)C2`, the fold change permeability was 0.9 (inactive).

For the compound `Cc1cccc(C#Cc2ccccc2)n1`, the fold change permeability was 0.9 (inactive).

As for `COc1cccc(OC)c1-c1cc(C(=O)NC2(C(=O)O)C3CC4CC(C3)CC2C4)nn1-c1ccc(C(=O)N(C)CCCN(C)C)cc1C(C)C` (centres undefined), the fold change permeability is 0.9 (inactive).

Turning to `CCCCCOC(=O)Nc1nc(=O)n([C@@H]2O[C@H](C)[C@@H](O)[C@H]2O)cc1F`, the fold change permeability is 1.4 (active).

For `CC[N+](CC)(CC)CCOc1cccc(OCC[N+](CC)(CC)CC)c1OCC[N+](CC)(CC)CC`, the fold change permeability is 0.8 (inactive).

Take `COc1ccc(S(=O)(=O)N(CC(=O)NO)CC(C)C)cc1`: the fold change permeability is 1.1 (inactive).

Regarding `NC(Cc1ccc(Cl)cc1)C(=O)O` (centres undefined), the fold change permeability was 0.9 (inactive).

For `N#Cc1c(N2CCCC2)nc(N)c2c(N)nc(N3CCCC3)cc12`, the fold change permeability is 1.8 (active).

`CCNC(=O)[C@H]1O[C@@H](n2cnc3c(N)nc(NCCc4ccc(CCC(=O)O)cc4)nc32)C(O)[C@H]1O` (some centres undefined): the fold change permeability was 1.1 (inactive).

For `CCN(Cc1ccncc1)C(=O)C(CO)c1ccccc1` (centres undefined), the fold change permeability was 1.6 (active).

In the case of `O=C(NCCc1nccs1)c1cnc2c(SSc3cccc4cc(C(=O)NCCc5nccs5)cnc34)cccc2c1`, the fold change permeability is 0.7 (active).

Turning to `N=c1c[n+](N2CCOCC2)[n-]o1`, the fold change permeability was 0.8 (inactive).

Take `COc1cc([C@@H]2c3cc4c(cc3[C@@H](O[C@@H]3O[C@@H]5CO[C@@H](C)O[C@H]5[C@H](O)[C@H]3O)[C@H]3COC(=O)[C@H]23)OCO4)cc(OC)c1O`: the fold change permeability was 0.9 (inactive).

As to `C[C@]12CCC(=O)C=C1CC[C@@H]1[C@@H]2CC[C@@]2(C)[C@H]1CC[C@]2(O)C(=O)CO`, the fold change permeability was 1.1 (inactive).

As for `O=C(C(c1ccccc1)c1ccccc1)N1CCN(CC(O)COc2cccc3ncccc23)CC1` (centres undefined), the fold change permeability is 0.8 (inactive).

On to `OC[C@H]1O[C@@H](n2cnc3c(NC4CCCCC4)ncnc32)[C@H](O)[C@@H]1O`, for which the fold change permeability is 1.2 (inactive).

With `NC(=Nc1ccc(OCCCCCOc2ccc(N=C(N)c3ccccc3)cc2)cc1)c1ccccc1`, the fold change permeability was 1 (inactive).

Consider `CCCCCCCCCCCCCCCCCCOP(=O)([O-])OC1CC[N+](C)(C)CC1`, for which the fold change permeability is 0.9 (inactive).

With `CCN(CC)CCNC(=O)c1ccc(N)cc1`, the fold change permeability is 0.8 (inactive).

On to `CCCCCN=C(N)N/N=C/c1c[nH]c2ccc(OC)cc12`, for which the fold change permeability was 0.9 (inactive).

Regarding `COC(=O)C1=C(C)NC(C)=C(C(=O)OC)C1c1cccc(NC(=O)NCCCN2CCC(c3cccc(OC)c3)CC2)c1`, the fold change permeability is 1.2 (inactive).

For the compound `NC(=O)C1=CN(C2OC(COP(=O)(O)OP(=O)(O)OC[C@H]3O[C@@H](n4cnc5c(N)ncnc54)C(OP(=O)(O)O)[C@H]3O)C(O)C2O)C=CC1` (some centres undefined), the fold change permeability was 0.9 (inactive).

Consider `CN(C)CCC(c1ccccc1)c1ccccn1` (centres undefined), for which the fold change permeability was 1 (inactive).

Regarding `CN1CCN(c2nc3cc(C(F)(F)F)ccc3n3cccc23)CC1`, the fold change permeability is 1.7 (active).

For the compound `O=C(O)CSCC(=O)NC1CCSC1=O` (centres undefined), the fold change permeability was 1.7 (active).

For `Cc1cc(C)c(/C=C2\C(=O)Nc3ccccc32)[nH]1`, the fold change permeability was 23.2 (active).

Take `Cc1cccc(-c2[nH]c(Cc3cccc(C(N)=O)c3)nc2-c2ccc3nccnc3c2)n1`: the fold change permeability was 0.9 (inactive).

With `O=C(OC12CC3CC(CC(C3)C1)C2)c1ccc(NCc2cc(O)ccc2O)cc1`, the fold change permeability was 1 (inactive).

In the case of `CCc1cccc(N(C)C(N)=Nc2cccc3ccccc23)c1`, the fold change permeability was 1.1 (inactive).

Regarding `Brc1c(NC2=NCCN2)ccc2nccnc12`, the fold change permeability was 1.6 (active).

For the compound `CCCCCC[C@@H]([C@@H](C)O)n1cnc2c(N)ncnc21`, the fold change permeability is 0.7 (active).

Turning to `O=C(CCc1ccc(O)cc1)c1c(O)cc(O)cc1O`, the fold change permeability was 1 (inactive).

Consider `CC[C@H](NC(=O)c1c(O)c(-c2ccccc2)nc2ccccc12)c1ccccc1`, for which the fold change permeability was 1.1 (inactive).

Turning to `CC(C)(C)c1ccc(C(O)CCCN2CCC(C(O)(c3ccccc3)c3ccccc3)CC2)cc1` (centres undefined), the fold change permeability was 1.4 (active).
